Experimental data taken from PubChem BioAssay (EPA / NIEHS).
Several values for one entry are separate records, joined by “and”; a condition that tells them apart may be missing. Equal entries are not always repeated. Where a structure was tested more than once in an assay, its records may differ in their call. Activity calls are given as the source filed them. The calls were made as follows: active = hit-call score of the fitted dose curve at least 0.9, where 1 is the maximum; inactive = score below 0.9.

assay: BSK_3C_TissueFactor: BioMAP Diversity Plus: 3C Assay for Tissue Factor Biomarker Activity (AID 2282997); conditions: BioMAP 3C HUVEC, tissue factor biomarker readout; actives raise or lower the signal
Procedure, shortened: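 Readout: Tissue Factor ELISA. Cells: human primary umbilical vein endothelium. Time: 24 h after dosing. Analysis: bidirectional fit, DMSO baseline.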

SMILES	outcome	AC50
C=C(C)C(=O)OCCOCCOCCOC(=O)C(=C)C	inactive	–
CC1(C)CCC[C@]2(C)[C@H]3CCO[C@]3(C)CC[C@@H]12	–	32 µM (active) and 30.7 µM (active)
CC(C)(N=C=O)c1cccc(C(C)(C)N=C=O)c1	inactive	–
CCC(C)c1cc([N+](=O)[O-])cc([N+](=O)[O-])c1OC(=O)OC(C)C (configuration not stated)	–	9.93 µM (active)

assay: BSK_3C_uPAR: BioMAP Diversity Plus: 3C Assay for Urokinase-type plasminogen activator receptor (uPAR) Biomarker Activity (AID 2282998); conditions: BioMAP 3C HUVEC, uPAR biomarker ELISA; actives raise or lower the signal
Procedure, shortened: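 Dose primary human umbilical vein endothelial cells, incubate 24 h, measure cell-surface uPAR by ELISA, then fit the signal in both directions against the DMSO negative control.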

SMILES	outcome	AC50
C=C(C)C(=O)OCCOCCOCCOC(=O)C(=C)C	inactive	–
CC1(C)CCC[C@]2(C)[C@H]3CCO[C@]3(C)CC[C@@H]12	inactive	32.9 µM (active)
CC(C)(N=C=O)c1cccc(C(C)(C)N=C=O)c1	inactive	–
CCC(C)c1cc([N+](=O)[O-])cc([N+](=O)[O-])c1OC(=O)OC(C)C (configuration not stated)	–	11.3 µM (active)

assay: BSK_3C_VCAM1: BioMAP Diversity Plus: 3C Assay for Vascular cell adhesion molecule 1 (VCAM1) Biomarker Activity (AID 2282999); conditions: BioMAP 3C HUVEC, VCAM1 ELISA, cytokine-stimulated; actives raise or lower the signal
Procedure, shortened: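 Activity fitted in both directions relative to DMSO, with ELISA measurement of the surface marker on primary HUVEC (3C) at 24 h post-treatment; parallel SRB staining (0.1% SRB, TCA-fixed, 560 nm) flagged overt cytotoxicity.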

SMILES	outcome	AC50
C=C(C)C(=O)OCCOCCOCCOC(=O)C(=C)C	inactive	–
CC1(C)CCC[C@]2(C)[C@H]3CCO[C@]3(C)CC[C@@H]12	inactive	–
CC(C)(N=C=O)c1cccc(C(C)(C)N=C=O)c1	inactive	–
CCC(C)c1cc([N+](=O)[O-])cc([N+](=O)[O-])c1OC(=O)OC(C)C (configuration not stated)	–	19.4 µM (active)

assay: BSK_4H_Eotaxin3: BioMAP Diversity Plus: 4H Assay for Eotaxin 3 Biomarker Activity (AID 2283000); conditions: primary human endothelial cells (HUVEC); actives raise or lower the signal;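 as to outcome: CCL26 protein level quantified by ELISA in parallel with SRB cytotoxicity check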
Procedure, shortened: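 HUVEC, 24 h post-dose, ELISA for Eotaxin-3/CCL26. Gain or loss of signal fitted bidirectionally vs DMSO baseline.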

SMILES	outcome	AC50
C=C(C)C(=O)OCCOCCOCCOC(=O)C(=C)C	inactive	–
CC1(C)CCC[C@]2(C)[C@H]3CCO[C@]3(C)CC[C@@H]12	–	33.2 µM (active) and 35 µM (active)
CC(C)(N=C=O)c1cccc(C(C)(C)N=C=O)c1	inactive	–
CCC(C)c1cc([N+](=O)[O-])cc([N+](=O)[O-])c1OC(=O)OC(C)C (configuration not stated)	–	8.5 µM (active)
